Reference: PubChem BioAssay (NCATS)
Inconclusive results are not listed. Calls of active or inactive are those of the source. Calls follow the shape of the dose curve; as a rule, active = well fitted cell-killing curve with a large enough effect; inconclusive = small, poorly fitted or top-dose-only effect, or effect the other way; inactive = no such curve, though single readings can be large or run the other way.

Assay: Quantitative High-Throughput drug screen in 47 multiple myeloma cell lines against the NCATS MIPE library collection: MMM1_PLB cell viability assay (AID 1918976); also: nearly all actives have a fitted effect of over 35% in size
Details: MMM1 myeloma cells viability, CellTiter-Glo, 48 h; series mostly up to 45.8 µM
Description: PI: Beverly A. Mock Ph.D.
Laboratory of Cancer Biology and Genetics,
Center for Cancer Research, National Cancer Institute,
National Institute of Health, Bethesda, Maryland
Drug resistance and disease progression are common in multiple myeloma (MM) patients, underscoring the need for new therapeutic combinations. […] We hypothesized that effective combinations would reduce MYC expression and enhance p16 activity. […] These preclinical data identify potentially useful drug combinations for evaluation in drug-resistant MM and reveal potential mechanisms of combined drug sensitivity.
Described herein is the primary MIPE qHTS used to cherrypick compounds. Validated compounds were then further tested for potential synergistic activiy.
[1] Peat TJ, Gaikwad SM, Dubois W, Gyabaah-Kessie N, Zhang S, Gorjifard S, Phyo Z, Andres M, Hughitt VK, Simpson RM, Miller MA, Girvin AT, Taylor A, Williams D, D'Antonio N, Zhang Y, Rajagopalan A, Flietner E, Wilson K, Zhang X, Shinn P, Klumpp-Thomas C, McKnight C, Itkin Z, Chen L, Kazandijian D, Zhang J, Michalowski AM, Simmons JK, Keats J, Thomas CJ, Mock BA. Drug combinations identified by high-throughput screening promote cell cycle transition and upregulate Smad pathways in myeloma. Cancer Lett. 2023 Aug 1;568:216284. doi: 10.1016/j.canlet.2023.216284. Epub 2023 Jun 24. PMID: 37356470; PMCID: PMC10408729.
SEQUENCE No. (e.g., 1, 2, 3, etc.); […] (e.g., Cells, Incubation, Reagent, etc.); VALUE and DESCRIPTION.
1; Cells; 5 uL; white, solid bottom 1536-well Greiner assay plate.
2; Compounds; 23 nL; Kalypsis pin tool (Wako USA) equipped with a 1536-well pin head to transfer to the assay plates.
3; Incubation; 48 hours; 37C incubation.
4; Reagent;5uL; CellTiter Glo (Promega).
5; Detector; 425V; Luminescence; Viewlux PerkinElmer.
NOTES (numbers refer to Sequence numbers above)
1. The cell-based screening methods employed in this study were like those previously published. Briefly, the corresponding myeloma cell lines were screened in 1,536-well plates with 500 cells, 5-uL per well for inhibition of cell viability (assessed by measuring ATP levels with CellTiterGlo).
2. NCATS MIPE 4.0 library of approved and investigational drugs were added using the Kalypsis pin tool. Wells treated with DMSO only for 100% viability and media only for 0% viability were used as controls.
3. The assay plates were covered and incubated for 48 hours in a 37C, 5% CO2 incubator with controlled humidity.
4. After 48 hours, CellTilter-GloTM luminescent substrate mix (Promega) reagent was added to the assay plate and plates we incubated for 5 min at room temperature.
5. Signal was measured as median relative luminescence units on a ViewLux (PerkinElmer) multiplate reader.
[1] Heske CM, Davis MI, Baumgart JT, Wilson K, Gormally MV, Chen L, Zhang X, Ceribelli M, Duveau DY, Guha R, Ferrer M, Arnaldez FI, Ji J, Tran HL, Zhang Y, Mendoza A, Helman LJ, Thomas CJ. Matrix Screen Identifies Synergistic Combination of PARP Inhibitors and Nicotinamide Phosphoribosyltransferase (NAMPT) Inhibitors in Ewing Sarcoma. Clin Cancer Res. 2017 Dec 1;23(23):7301-7311. doi: 10.1158/1078-0432.CCR-17-1121. Epub 2017 Sep 12. PMID: 28899971; PMCID: PMC6636827.
Potency is read from the fitted curve at half-maximal effect.

Structure (SMILES)	Potency
CC[C@@H](C)[C@H](NC(=O)[C@H](CC1CCCCC1)NC(=O)c1ccno1)C(=O)N1CCC2(CCc3ccccc32)CC1	11.8 µM (active)
CNC(=O)c1ccc(C)c(-n2c(C)cc(OCc3ccc(F)cc3F)c(Br)c2=O)c1	18.7 µM (active)
Cc1ccccc1C(C(=O)NC1CCCC1)N(C(=O)Cn1cnc2ccccc21)c1cccc(F)c1 (stereo not given)	16.6 µM (active)
Cc1cc2c(C(C)C)c(O)c(O)c(C=O)c2c(O)c1-c1c(C)cc2c(C(C)C)c(O)c(O)c(C=O)c2c1O	18.7 µM (active)
CC(C)(N)C(=O)N[C@H](COCc1ccccc1)C(=O)N1CCC2(CC1)CN(S(C)(=O)=O)c1ccccc12	23.5 µM (active)
Cc1ccc(NC(=O)c2cccc(C(C)(C)C#N)c2)cc1Nc1ccc2ncn(C)c(=O)c2c1	16.6 µM (active)
O=C(Nc1nc2ccccc2n1CCN1CCOCC1)c1cccc([N+](=O)[O-])c1	13.2 µM (active)
CCCn1c(=O)c2[nH]c(C34CC5CC3C[C@@H](C5)C4)nc2n(CCC)c1=O	18.7 µM (active)
N#Cc1ccc(C(c2ccc(C#N)cc2)n2cncn2)cc1	11.8 µM (active)
COc1cc(Oc2ccnc3cc(OC)c(OC)cc23)ccc1NC(=O)NC(C)c1nccs1 (stereo not given)	16.6 µM (active)
Nc1ncnc2nc(-c3ccc(N4CCOCC4)nc3)cc(-c3cccc(Br)c3)c12	11.8 µM (active)
CCC(C)n1ncn(-c2ccc(N3CCN(c4ccc(OC[C@H]5CO[C@](Cn6cncn6)(c6ccc(Cl)cc6Cl)O5)cc4)CC3)cc2)c1=O (stereo not given in full)	2.96 µM (active)
N#CC[C@H](C1CCCC1)n1cc(-c2ncnc3[nH]ccc23)cn1	16.6 µM (active)
COc1cccc2cc(-c3nc(C4CCC(C(=O)O)CC4)n4ncnc(N)c34)[nH]c12 (stereo not given)	0.662 µM (active)
O=c1[nH]c(-c2ccc(C(F)(F)F)cc2)nc2c1CSCC2	7.43 µM (active)
COc1ccc(COc2cc3oc(=O)c4cc(C(C)O)ccc4c3cc2OC)cc1 (stereo not given)	18.7 µM (active)
Cc1cc([C@@H](C)Nc2ccccc2C(=O)O)c2nc(N3CCOCC3)cc(=O)n2c1	19.1 µM (active)
C[C@@H]1CN(Cc2ccc(F)cc2)[C@@H](C)CN1C(=O)c1cc2c(C(=O)C(=O)N(C)C)cn(C)c2cc1Cl	23.5 µM (active)
COc1ccc(C2=N[C@H](c3ccc(Cl)cc3)[C@H](c3ccc(Cl)cc3)N2C(=O)N2CCNC(=O)C2)c(OC(C)C)c1	4.69 µM (active)
Cc1c(CCOc2ccc(C(=O)O)cc2)c2cc(Cl)ccc2n1C(c1ccccc1)c1ccccc1	14.8 µM (active)

Structure (SMILES)	Potency
COc1cc(F)c(F)c(Nc2ccc(I)cc2F)c1NS(=O)(=O)C1(C[C@H](O)CO)CC1	2.64 µM (active)
NCCc1ccc(O)c(O)c1	7.43 µM (active)
Nc1nc2ccc(OC(F)(F)F)cc2s1	23.5 µM (active)
COc1nc(-c2ccc3c(c2)OCO3)n(-c2ccc(NC(=O)CSc3ccccc3)cc2)n1	7.43 µM (active)
COc1ccc2c3n(c(=NC(=O)c4cccnc4)nc2c1OC)CCN3	4.69 µM (active)
CC(=O)NC(C)c1ccc(Oc2ccc(OC(C)C)cc2)cc1 (stereo not given)	16.6 µM (active)
O=C1CCCC2=C1C(c1[nH]ncc1Cl)N=C(Nc1nc3ccccc3o1)N2 (stereo not given)	4.69 µM (active)
Cc1cc(SCc2sc(-c3ccc(C(F)(F)F)cc3)nc2C)ccc1OCC(=O)O	5.26 µM (active)
NC(=O)C1CCCc2c1[nH]c1ccc(Cl)cc21 (stereo not given)	3.32 µM (active)
CC(C)NCC(O)COc1ccc(COCCOC(C)C)cc1 (stereo not given)	7.43 µM (active)
COc1ccccc1[C@H](c1cccc2ccccc12)[C@@](C)(C#N)C(=O)N1CCC(c2cccc(C(F)(F)F)c2)CC1	11.8 µM (active)
CCCCCCCc1ccc(CCc2cccc(O)c2C(=O)O)cc1	14.8 µM (active)
CC[C@H](Nc1ncnc2nc[nH]c12)c1nc2cccc(F)c2c(=O)n1-c1ccccc1	18.7 µM (active)
O=c1ncn2nc(Sc3ccc(F)cc3F)ccc2c1-c1c(Cl)cccc1Cl	20.9 µM (active)
O=C(Nc1cccnc1)N1CCC(Cc2cccc(Oc3ccc(C(F)(F)F)cn3)c2)CC1	10.5 µM (active)
Clc1ccc(Nc2nnc(Cc3ccncc3)c3ccccc23)cc1	18.7 µM (active)
COc1cc2nccc(Oc3ccc(NC(=O)NC4CC4)c(Cl)c3)c2cc1C(N)=O	2.35 µM (active)
CCOC(=O)N1CCC(=C2c3ccc(Cl)cc3CCc3cccnc32)CC1	23.5 µM (active)
Cc1cccc(-c2nn(C(=S)Nc3ccccc3)cc2-c2ccnc3ccccc23)n1	16.6 µM (active)
CC1(C)Cc2c(-c3ccccc3)c(-c3ccc(Cl)cc3)c(CC(=O)O)n2C1	20.9 µM (active)
